Test systems include HCT-15 colon; HT29 colon; SNB-75 CNS; SNB-19 CNS; U251 CNS; PC-3 prostate; SK-MEL-5 melanoma; LOX IMVI melanoma; SK-MEL-28 melanoma.
Experiment in all cases: NCI-60 one-dose screen, 48 h (100 = growth as untreated, 0 = no growth, -100 = all killed)
Holding throughout (conditions): 10 µM unless noted

The panel holds about 83,000 compounds, 20% with a hit somewhere; the sample as a whole holds those more often.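 Single-concentration screen, 48 h exposure, 96-well plates. Endpoint: percent growth. Below 10 = active.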 Values without a mark were called inactive. Active and inactive are the calls of the source.

As for `N#Cc1cnc2cc(OC[C@@H](O)CO)c(NC(=O)CC3CSSC3)cc2c1Nc1ccc(OCc2cccc(F)c2)c(Cl)c1`, the growth in the assay on HCT-15 colon is 22%; with HT29 colon, -81.6% (active); with SNB-75 CNS it was -88% (active); with SNB-19 CNS, -66% (active); in the assay with U251 CNS, -70.2% (active); with PC-3 prostate, -82.3% (active). The growth with SK-MEL-5 melanoma was -97% (active); with LOX IMVI melanoma it was -84.2% (active); with SK-MEL-28 melanoma, -71.9% (active).

Turning to `Clc1ccc(Cn2cc(-c3nc4ccc(Br)nc4n3Cc3ccc(Cl)cc3)c3cccnc32)cc1`, the growth is 87.2% in the assay with HCT-15 colon; 96.3% in the assay on HT29 colon; 64.1% with SNB-75 CNS; 89.2% in the assay with SNB-19 CNS; 94.8% in the assay on U251 CNS; 65.7% in the assay with PC-3 prostate. Further, the growth with SK-MEL-5 melanoma is 74.3%; in the assay on LOX IMVI melanoma, 85.4%.

On to `O=C1CCN2C(=O)Nc3ccccc3C2C1` (configuration not stated), for which the growth is 99% in the assay with HCT-15 colon; 104% in the assay on HT29 colon; 83.4% in the assay on SNB-75 CNS; 92% in the assay on SNB-19 CNS; 104% in the assay on U251 CNS; 95.2% in the assay with PC-3 prostate. For the same compound, the growth is 103% in the assay with SK-MEL-5 melanoma and 106% in the assay on LOX IMVI melanoma.

Turning to `Fc1ccc(NCc2nnc(-c3ccc(Cl)cc3)o2)cc1`, the growth in the assay with HCT-15 colon was 81.7%; with HT29 colon, 70%; in the assay with SNB-75 CNS, 73.6%; in the assay on SNB-19 CNS it was 83.2%; in the assay on U251 CNS, 77.8%; with PC-3 prostate, 54.3%. Further, the growth in the assay on SK-MEL-5 melanoma was 79.8%; in the assay with LOX IMVI melanoma it was 80.1%; with SK-MEL-28 melanoma it was 93.9%.

As for `COc1ccc2c3c(c4ccccc4cc13)C(=O)N(CCN(C)CCN)C2=O`, the growth in the assay with HCT-15 colon is -67.1% (active); with HT29 colon, -65.2% (active); with SNB-75 CNS, 8.84% (active); in the assay with SNB-19 CNS, -36.9% (active); in the assay with U251 CNS it was -86.3% (active); in the assay on PC-3 prostate, -63.2% (active). Moreover, the values for the growth with SK-MEL-5 melanoma and in the assay on LOX IMVI melanoma were -98% (active) and -84.8% (active), respectively.

As for `CN(C)c1ccc(C(=O)c2ccc(N(C)C)c(N)c2)cc1N`, the growth was 26% in the assay on HCT-15 colon; 9.95% (active) in the assay with HT29 colon; -11.3% (active) in the assay on SNB-75 CNS; 45.3% in the assay with SNB-19 CNS; 34.4% with U251 CNS; 49.3% with PC-3 prostate. The figures for the growth in the assay with SK-MEL-5 melanoma, in the assay on LOX IMVI melanoma and in the assay with SK-MEL-28 melanoma were 3.25% (active), 53.9% and 61.9%, respectively.

As to `CC/C=C\C[C@H]1CC=C2C(=O)C=C[C@@H]2CC=CCCCC(=O)O[C@@H](CCCCC)CC=C2C(=O)C=C[C@@H]2CC=CCCCC(=O)O[C@@H](CCCCC)CC=C2C(=O)C=C[C@@H]2CC=CCCCC(=O)O[C@@H](CCCCC)CC=C2C(=O)C=C[C@@H]2CC=CCCCC(=O)O1`, the growth is 47.1% [7.9 µM] in the assay with HCT-15 colon; 2.5% [7.9 µM] (active) with HT29 colon; 65.2% [7.9 µM] in the assay with SNB-75 CNS; 25.7% [7.9 µM] in the assay on SNB-19 CNS; -45.8% [7.9 µM] (active) in the assay with U251 CNS; 13.5% [7.9 µM] with PC-3 prostate. Also, the results for the growth in the assay on SK-MEL-5 melanoma, with LOX IMVI melanoma and in the assay on SK-MEL-28 melanoma were 17.9% [7.9 µM], -75.8% [7.9 µM] (active) and 11.9% [7.9 µM], respectively.

On to `O=C(NCN1C(=O)c2cccc3cccc(c23)C1=O)N1CCC(Cc2ccccc2)CC1`, for which the growth in the assay with HCT-15 colon was 104%; in the assay on HT29 colon, 70.1%; in the assay with SNB-75 CNS, 89.4%; in the assay on SNB-19 CNS it was 92.5%; in the assay on U251 CNS, 97.5%; with PC-3 prostate, 72.9%. In addition, the growth in the assay on SK-MEL-5 melanoma is 101%; in the assay with LOX IMVI melanoma it was 97.5%; in the assay on SK-MEL-28 melanoma it was 107%.

As for `Cc1cccc(C)c1NCc1nc(-c2ccccc2)n[nH]1`, the growth in the assay with HCT-15 colon was 101%; with HT29 colon it was 103%; in the assay on SNB-75 CNS, 89.7%; in the assay with SNB-19 CNS, 94.7%; in the assay with U251 CNS it was 101%; with PC-3 prostate, 100%. For the same compound, the growth in the assay with SK-MEL-5 melanoma is 102%; in the assay with LOX IMVI melanoma it was 97.9%; with SK-MEL-28 melanoma, 96.8%.

As for `Cc1ccc(N(CC(=O)Nc2ccc(S(=O)(=O)NC3CCN(C)CC3)cc2)S(=O)(=O)c2ccc(Cl)cc2)cc1`, the growth with HCT-15 colon was 90.6%; in the assay with HT29 colon, 10.2%; with SNB-75 CNS, 58.7%; in the assay on SNB-19 CNS, 88.3%; with U251 CNS, 19.5%; in the assay with PC-3 prostate it was 84.1%. For the same compound, the growth in the assay with SK-MEL-5 melanoma was -9.84% (active); with LOX IMVI melanoma it was -58.1% (active); in the assay on SK-MEL-28 melanoma, -68.3% (active).

Consider `CCCCC[C@H]1C/C=C2/C(=O)C(Cl)=C[C@@H]2C/C=C\CCCC(=O)O1`, for which the growth in the assay with HCT-15 colon was -61.9% (active); with HT29 colon it was -22.6% (active); in the assay on SNB-75 CNS, 5.2% (active); with SNB-19 CNS, -73.4% (active); with U251 CNS it was -91.7% (active); with PC-3 prostate it was -46.6% (active). Also, the results for the growth with SK-MEL-5 melanoma, with LOX IMVI melanoma and with SK-MEL-28 melanoma were -77.5% (active), -85.2% (active) and -64.7% (active), respectively.

For `Cn1cc(-c2csc(-c3cn(CCCN4CCCCC4)c4ccccc34)n2)c2cccnc21`, the growth is -78.2% (active) with HCT-15 colon; -87.7% (active) in the assay on HT29 colon; 49.3% in the assay with SNB-75 CNS; -65.6% (active) with SNB-19 CNS; -90.5% (active) with U251 CNS; -55.7% (active) in the assay on PC-3 prostate. Further, the results for the growth in the assay on SK-MEL-5 melanoma, with LOX IMVI melanoma and with SK-MEL-28 melanoma were -98.5% (active), -71.9% (active) and -82.6% (active), respectively.

In the case of `O=C1c2ccccc2NC(c2cn(-c3ccccc3)nc2-c2cccnc2)N1Cc1ccccc1` (configuration not stated), the growth was 84.7% with HCT-15 colon; 84.5% with HT29 colon; 92.9% in the assay on SNB-75 CNS; 109% in the assay with SNB-19 CNS; 93.6% in the assay with U251 CNS; 76.5% in the assay with PC-3 prostate. The values for the growth in the assay with SK-MEL-5 melanoma, with LOX IMVI melanoma and in the assay on SK-MEL-28 melanoma were 94.2%, 80.2% and 108%, respectively.

Turning to `CC1(c2ccccc2)OC1C(=O)O` (configuration not stated), the growth is 106% with HCT-15 colon; 102% in the assay on HT29 colon; 91.6% in the assay with SNB-75 CNS; 109% in the assay with SNB-19 CNS; 117% in the assay with U251 CNS; 106% with PC-3 prostate. The growth in the assay on SK-MEL-5 melanoma is 103%; in the assay with LOX IMVI melanoma, 97.4%; in the assay on SK-MEL-28 melanoma it was 98.7%.

Regarding `CCN(CC)CCCCCNc1cc(OC(=O)c2ccccc2)cc2cccnc12`, the growth was 78.5% with HCT-15 colon; 20.3% in the assay with HT29 colon; 70.9% in the assay on SNB-75 CNS; 101% with SNB-19 CNS; 98.2% in the assay on U251 CNS; 77% in the assay with PC-3 prostate. Also, the growth is 138% with SK-MEL-5 melanoma, 58.1% with LOX IMVI melanoma and 121% with SK-MEL-28 melanoma.

(Values after PubChem BioAssay (NCI).)
